The list is a sample of the results.
CYP2C9 inh = blockers of cytochrome P450 2C9 activity – biochemical, luminescence, ADME assay, primary screen. P11712. CYP2C9 Supersomes, luciferin-H conversion. inhibition, % at 5 µM. hit rate 20% among 96,000;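 active = blocking of liver enzyme CYP2C9 beyond about 50% at 5 µM, limit read from the data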
Target sequence (P11712 whole entry, looked up): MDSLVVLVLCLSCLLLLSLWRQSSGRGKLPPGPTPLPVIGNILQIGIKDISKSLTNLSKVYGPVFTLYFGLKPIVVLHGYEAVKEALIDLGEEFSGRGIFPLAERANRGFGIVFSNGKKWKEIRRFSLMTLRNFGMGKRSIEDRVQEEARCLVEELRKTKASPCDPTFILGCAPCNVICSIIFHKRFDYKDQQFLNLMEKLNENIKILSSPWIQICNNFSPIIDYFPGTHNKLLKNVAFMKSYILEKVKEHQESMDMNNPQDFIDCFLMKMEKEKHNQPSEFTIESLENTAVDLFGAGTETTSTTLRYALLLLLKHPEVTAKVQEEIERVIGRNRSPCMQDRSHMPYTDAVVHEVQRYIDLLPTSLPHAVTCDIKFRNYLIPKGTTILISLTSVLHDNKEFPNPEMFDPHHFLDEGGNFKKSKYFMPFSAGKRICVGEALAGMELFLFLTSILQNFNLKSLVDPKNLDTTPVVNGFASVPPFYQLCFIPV
PostGolgi yeast = phenotypic screen on post-Golgi transport, primary screen; post-Golgi transport phenotypic cell assay; inhibition, % at 10 µM; hit rate 0.9% among 98,000; AID 739, 2007;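 note: yeast cells grown in 1536-well plates; yeast grown about 18 h at 30C before absorbance read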
PostGolgi ctrl = growth inhibition of yeast control strain, primary screen, counter-screen for post-Golgi transport modulator project. AID 738, 2007. inhibition, % at 10 µM. hit rate 5% among 98,000. efflux-deficient yeast background strain, growth absorbance A615, 16 h
CYP2C9 act = human CYP2C9 activators, primary screen, biochemical, luminescence; Cytochrome P450 2C9 (Homo sapiens), P11712; recombinant CYP2C9, luciferin-H conversion; stronger effect = higher value; factor 1 = untreated enzyme, 0 = blocked; activation factor at 5 µM; hit rate 1.4% among 96,000; AID 1024, 2008;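 active = activation factor of 2 or more for CYP2C9 at a 5 µM dose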;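 note: 0 = sulfaphenazole-blocked wells and 1 = vehicle-only wells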
CYP2C19 inhib = blockers of cytochrome P450 2C19 activity – biochemical, luminescence, ADME assay, primary screen; inhibition, % at 5 µM; AID 778, 2007; P33261; CYP2C19 Supersomes, luciferin-H EGE luminescence, 30 min; hit rate 21% among 96,000;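 active = CYP2C19 inhibition above a set limit at 5 µM in the primary screen, cut at about 50% in these data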;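 note: plate controls were negative control wells for no effect and 2.5 mM tranylcypromine positive control for full effect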
CYP2C19 activ = human CYP2C19 activators, primary screen, biochemical, luminescence. Cytochrome P450 2C19 (Homo sapiens), P33261. recombinant CYP2C19, luciferin-H EGE luminescence; stronger effect = higher value; 0 = fully inhibited enzyme, 1 = untreated enzyme. activation factor at 5 µM. 96,000 tested, under 10 active. AID 1025, 2008;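 active = activation factor of at least 2 at 5 µM in the primary screen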;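 note: 0 = wells with 2.5 mM tranylcypromine and 1 = vehicle-only wells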
Numbers without * were called inactive; . = no result given. Cut-off read from the data, not from the text of the source, unless noted: active = inhibition above about 30%; inactive = the rest.

SMILES	CYP2C9 inh	PostGolgi yeast	PostGolgi ctrl	CYP2C9 act	CYP2C19 inhib	CYP2C19 activ
Cc1cccc(-c2nc3ccccc3c(=O)n2-n2cccc2)c1	48	0	7	0.5	45	0.5
CCCCCCOC(=O)c1ccccc1N	-9	24	3	1.1	-7	1.1
ON1C2CCCCC2N(O)C1c1ccccc1 (stereo not drawn)	6	13	3	0.9	16	0.8
Cc1ccc(N=Nc2c(O)[nH]c(=O)[nH]c2=O)c([N+](=O)[O-])c1	3	-2	17	1	-2	1
CC(=NCC1CCCO1)c1c(O)n(C)c(=O)n(C)c1=O (stereo not drawn)	27	4	8	0.7	-10	1.1
Cn1cc(CCC(=O)N2CCC3(CC2)OCCO3)c2ccccc21	-40	5	5	1.4	98*	0
CCCC1(CCC)C(=O)NC(=NCc2ccccc2)NC1=O	37	-6	1	0.6	21	0.8
CC1(C)CC(n2[nH]c(=O)c3c2NC(=O)CSC3c2ccc(F)cc2)CCO1 (stereo not drawn)	7	-6	1	0.9	11	0.9
CC(=O)OC1N=C(c2ccccc2)c2ccccc2NC1=O (stereo not drawn)	1	-3	17	1	5	0.9
CCCCn1c(O)c(C(C)=NC(C)c2ccccc2)c(=O)[nH]c1=O (stereo not drawn)	77*	-3	19	0.2	54*	0.5
S=C(c1ccc(Cl)cc1)N1CCOCC1	10	0	2	0.9	66*	0.3
CCCCn1c(O)c(C=NCCCn2ccnc2)c(=O)[nH]c1=O	46	-3	0	0.5	22	0.8
CCCC1=C(C(=O)OCC)C2(C(=O)Nc3ccc(C)cc32)C(C#N)=C(N)O1 (stereo not drawn)	51*	-5	2	0.5	62*	0.4
CC(C(=O)c1cn(C)c2ccccc12)c1ccccc1 (stereo not drawn)	-90	-11	12	1.9	17	0.8
CCN1CCC2(CCNC2)C1 (stereo not drawn)	-19	5	2	1.2	-24	1.2
COC(=O)C(O)(c1ccc(N(C)C(=O)OC(C)C)cc1)C(F)(F)F (stereo not drawn)	16	3	15	0.8	46	0.5
O=c1c2ccccc2nc(-c2ccco2)n1-c1nccs1	7	-1	-13	0.9	-14	1.1
CCC(C)C12CN3CCN(CC(C)(C3)C1=O)C2 (stereo not drawn)	77*	4	-8	0.2	76*	0.2
CN1CCN(c2ccc(C(N)=O)cc2N)CC1	2	0	9	1	2	1
C(=NC12CN3CN(CN(C3)C1)C2)c1cccs1	-9	13	-7	1.1	-19	1.2
O=C(c1cnn2c(C(F)(F)F)cc(-c3ccccc3)nc12)N1CCC2(CC1)OCCO2	14	-8	2	0.9	23	0.8
O=C(CN1CCN(Cc2cccc(Cl)c2)C1=O)N1CCC2(CC1)OCCO2	5	-2	4	0.9	-18	1.2
COc1ccc(CN2CCCCC2c2cccnc2)cc1C (stereo not drawn)	15	4	20	0.9	80*	0.2
O=C(C1CCC(=O)N1C1CCCCC1)N1CCC2(CC1)OCCO2 (stereo not drawn)	9	11	-2	0.9	3	1
O=C(c1ccccc1)c1cn(CC(=O)N2CCCC2)c2ccccc12	12	-1	-11	0.9	10	0.9
SMILES	CYP2C9 inh	PostGolgi yeast	PostGolgi ctrl	CYP2C9 act	CYP2C19 inhib	CYP2C19 activ
O=C1NC(=O)C(CCc2ccncc2)(C2CCCCC2)C(=O)N1	70*	-6	18	0.3	64*	0.4
Cn1c2ccccc2c2cnn(CC(=O)N3CCC4(CC3)OCCO4)c(=O)c21	14	3	4	0.9	57*	0.4
CCOP(=O)(C(NC(=O)c1ccccc1Cl)=C(Cl)Cl)c1ccccc1 (stereo not drawn)	57*	-9	-1	0.4	77*	0.2
COc1ccc(CCNCc2ccc(F)cc2)cc1OC	-16	4	-6	1.2	52*	0.5
Cc1cc(N)n(C2CCN(C)CC2)n1	-8	8	25	1.1	-1	1
CCOC(=O)CCN=Cc1c(O)n(-c2ccc(Br)cc2)c(=O)[nH]c1=O	6	1	19	0.9	2	1
Cc1cc2c(s1)NC(=O)CN=C2c1cccs1	41	-1	11	0.6	50*	0.5
Cn1cccc1CNCCc1ccccc1	3	-1	10	1	34	0.7
CC(C)(C)N(NC(=O)c1ccccc1)C(=O)c1ccccc1	25	7	8	0.7	13	0.9
O=c1[nH]c(=O)n(CCc2ccccc2)c(O)c1C=NCCCn1ccnc1	73*	-7	-3	0.3	50*	0.5
COc1cccc(-c2cc(C(F)(F)F)n3nc(C(=O)N4CCC5(CC4)OCCO5)cc3n2)c1	69*	23	13	0.3	77*	0.2
O=c1[nH]c(=O)n(Cc2ccc(F)cc2)c(O)c1C=NCCCn1ccnc1	86*	-2	11	0.1	33	0.7
O=C(c1ccco1)c1cn(Cc2ccccc2Cl)c2ccccc12	89*	0	17	0.1	-27	1.3
O=C1NC(=O)N(CCNc2ncc(C(F)(F)F)cc2Cl)C(=O)C1/C=N/OCc1c(F)cccc1Cl (stereo not drawn)	48	-6	-4	0.5	19	0.8
O=c1c2cc([N+](=O)[O-])ccc2nc(CN2CCOCC2)n1-c1ccccc1F	4	4	4	1	26	0.7
CCCC(=O)NC(Oc1ccccc1Cl)C(Cl)(Cl)Cl (stereo not drawn)	59*	14	4	0.4	80*	0.2
CCCCn1c(O)c(C(CC)=Nc2ccc(OC)cc2OC)c(=O)[nH]c1=O	36	2	23	0.6	32	0.7
C=Cn1c(P(=S)(N2CCOCC2)N2CCOCC2)cc2c1CCCC2	8	-10	27	0.9	34	0.7
COCCNC(=O)c1c(N)n(Cc2ccco2)c2nc3ccccc3nc12	27	-1	51*	0.7	10	0.9
CCOC(=O)C(O)(c1ccc(N(CC)S(=O)(=O)c2ccccc2)cc1)C(F)(F)F (stereo not drawn)	74*	5	39*	0.3	61*	0.4
